Laboratory results: PubChem BioAssay (EPA / NIEHS)
“And” between values parts separate entries of the source, which are not always exact repeats. Equal values may be shown once. Some compounds were tested as several samples or in several runs, with calls that do not always agree. The source made the active and inactive calls. The calls were made as follows: active = hit-call score of the fitted dose curve at least 0.9, where 1 is the maximum; inactive = score below 0.9.

Assays:
[1] = read-out: Tissue plasminogen activator (tPA), PLAT (gene 5327); assay: BSK_BE3C_tPA: BioMAP Diversity Plus: BE3C Assay for Tissue plasminogen activator (tPA) Biomarker Activity (AID 2283041); conditions: primary human bronchial epithelial cells; actives raise or lower the signal;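 as to outcome: tPA level quantified by ELISA one day after compound addition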
Procedure, shortened: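 Primary human bronchial epithelial cells in the BE3C system, exposed to compound for 24 h. tPA was quantified by ELISA; DMSO served as baseline, with gain or loss of signal fitted. Cytotoxicity checked in parallel cultures by SRB total-protein staining.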

[2] = read-out: Interleukin-8 (IL8), CXCL8 (gene 3576); assay: BSK_CASM3C_IL8: BioMAP Diversity Plus: CASM3C Assay for Interleukin-8 (IL8) Biomarker Activity (AID 2283042); conditions: primary human coronary artery smooth muscle cells; actives raise or lower the signal;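 also: IL-8 protein level quantified by ELISA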
[3] = read-out: Human Leukocyte Antigen - DR isotype (HLADR), HLA-DRA (gene 3122); assay: BSK_CASM3C_HLADR: BioMAP Diversity Plus: CASM3C Assay for Human Leukocyte Antigen - DR isotype (HLADR) Biomarker Activity (AID 2283043); conditions: primary human coronary artery smooth muscle cells; actives raise or lower the signal;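 also: cell-surface HLA-DR protein level quantified by ELISA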
[4] = read-out: Macrophage colony-stimulating factor (MCSF), CSF1 (gene 1435); assay: BSK_CASM3C_MCSF: BioMAP Diversity Plus: CASM3C Assay for Macrophage colony-stimulating factor (MCSF) Biomarker Activity (AID 2283044); conditions: primary human coronary artery smooth muscle cells; actives raise or lower the signal;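 also: M-CSF protein amount quantified by ELISA after 24 h exposure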
[5] = read-out: Low-density lipoprotein receptor (LDLR), LDLR (gene 3949); assay: BSK_CASM3C_LDLR: BioMAP Diversity Plus: CASM3C Assay for Low-density lipoprotein receptor (LDLR) Biomarker Activity (AID 2283045); conditions: primary human coronary artery smooth muscle cells; actives raise or lower the signal;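 also: LDLR protein level on the cell surface quantified by ELISA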
[6] = read-out: Monocyte Chemoattractant Protein-1 (MCP1), CCL2 (gene 6347); assay: BSK_CASM3C_MCP1: BioMAP Diversity Plus: CASM3C Assay for Monocyte Chemoattractant Protein-1 (MCP1) Biomarker Activity (AID 2283046); conditions: primary human coronary artery smooth muscle cells; actives raise or lower the signal;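 also: MCP-1 level quantified by ELISA 24 h after dosing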
[7] = BSK_CASM3C_Proliferation: Cell Proliferation Assessment in the BioMAP Diversity Plus: CASM3C Assay (AID 2283047); conditions: primary human coronary artery smooth muscle cells;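 also: sulforhodamine B total protein stain as relative cell number at 560 nm; sub-confluent cells exposed 48 h before staining; fitted both ways against DMSO so gain or loss of cell number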
[8] = read-out: Monokine induced gamma interferon (MIG), CXCL9 (gene 4283); assay: BSK_CASM3C_MIG: BioMAP Diversity Plus: CASM3C Assay for Monokine induced gamma interferon (MIG) Biomarker Activity (AID 2283048); conditions: primary human coronary artery smooth muscle cells; actives raise or lower the signal;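 also: MIG protein level measured by ELISA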
[9] = read-out: serum amyloid A (SAA), SAA1 (gene 6288); assay: BSK_CASM3C_SAA: BioMAP Diversity Plus: CASM3C Assay for serum amyloid A (SAA) Biomarker Activity (AID 2283049); conditions: primary human coronary artery smooth muscle cells; actives raise or lower the signal;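 also: SAA protein level quantified by ELISA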
[10] = BSK_CASM3C_SRB: Viability Assessment in the BioMAP Diversity Plus: CASM3C Assay (AID 2283050); conditions: primary human coronary artery smooth muscle cells

SMILES	AC50 [1]	AC50 [2]	AC50 [3]	AC50 [4]	AC50 [5]	outcome [5]	AC50 [6]	AC50 [7]	AC50 [8]	AC50 [9]	AC50 [10]	outcome [2]	outcome [3]	outcome [4]	outcome [8]	outcome [9]	outcome [1]	outcome [6]	outcome [10]	outcome [7]
CCCN(CCC)c1c([N+](=O)[O-])cc(S(N)(=O)=O)cc1[N+](=O)[O-]	30.3 µM (active) [middle of 4 runs]	33.5 µM (active) [middle of 4 runs]	34.4 µM (active) [middle of 4 runs]	36.1 µM (active) [middle of 4 runs]	39.7 µM (active)	inactive	37.1 µM (active) [middle of 4 runs]	35.1 µM (active) [middle of 4 runs]	34.7 µM (active) [middle of 4 runs]	37.1 µM (active) [middle of 4 runs]	35.6 µM (active) [middle of 4 runs]									
Fc1ccc(Oc2ccnc3cc(Cl)cc(Cl)c23)cc1	31.9 µM (active)					inactive	30.6 µM (active)	24.4 µM (active)			23.7 µM (active)	inactive	inactive	inactive	inactive	inactive				
C=CCC1=C(C)C(OC(=O)C2C(C=C(C)C)C2(C)C)CC1=O (stereo not drawn)			31.7 µM (active) and 32 µM (active) and 27.9 µM (active)		16.8 µM (active) and 21 µM (active)	inactive		34.4 µM (active) [middle of 4 runs]		4.17 µM (active)		inactive	inactive	inactive	inactive	inactive	inactive	inactive	inactive	
CCCC1COC(Cn2cncn2)(c2ccc(Cl)cc2Cl)O1 (stereo not drawn)						inactive						inactive	inactive	inactive	inactive	inactive	inactive	inactive	inactive	inactive
CCCCC(CC)COC(=O)c1ccccc1C(=O)OCC(CC)CCCC (stereo not drawn)						inactive						inactive	inactive	inactive	inactive	inactive	inactive	inactive	inactive	inactive
CCON=C(CC)C1=C(O)CC(c2c(C)cc(C)cc2C)CC1=O (stereo not drawn)						inactive						inactive	inactive	inactive	inactive	inactive	inactive	inactive	inactive	inactive
CO/C=C(/C(=O)OC)c1ccccc1Oc1cc(Oc2ccccc2C#N)ncn1	28.2 µM (active)					inactive	30.7 µM (active) and 37.9 µM (active) and 37.6 µM (active)	13.5 µM (active) and 27.1 µM (active) and 13.9 µM (active)				inactive	inactive	inactive	inactive	inactive	inactive	inactive	inactive	inactive
O=C(O)c1nc(Cl)ccc1Cl						inactive	0.147 µM (active)					inactive	inactive	inactive	inactive	inactive	inactive	inactive	inactive	inactive
CCCCNC(=O)OCC#CI	30 µM (active)	36.6 µM (active)	30.8 µM (active) and 24.6 µM (active)	26.4 µM (active) and 15.8 µM (active)		inactive	20.8 µM (active) and 24.5 µM (active)	6.91 µM (active) and 7.15 µM (active)	29.5 µM (active) and 28.7 µM (active)	14.8 µM (active) and 14.3 µM (active)	30.5 µM (active) and 30.6 µM (active)						inactive			
COc1cnc(OC)n2nc(NS(=O)(=O)c3c(OCC(F)F)cccc3C(F)(F)F)nc12					16.8 µM (active)	inactive						inactive	inactive	inactive	inactive	inactive	inactive	inactive	inactive	inactive
COP(=S)(OC)Oc1nc(Cl)c(Cl)cc1Cl						inactive		32.1 µM (active)				inactive	inactive	inactive	inactive	inactive	inactive	inactive	inactive	
N#Cc1nn(-c2c(Cl)cc(C(F)(F)F)cc2Cl)c(N)c1S(=O)C(F)(F)F (stereo not drawn)				25.1 µM (active)		inactive		20 µM (active)			24.9 µM (active)	inactive	inactive		inactive	inactive	inactive	inactive		
OC(c1ccc(Cl)cc1)(c1cncnc1)c1ccccc1Cl (stereo not drawn)						inactive		27.6 µM (active)				inactive	inactive	inactive	inactive	inactive	inactive	inactive	inactive	
CC(C)Oc1cc(-n2nc(C(C)(C)C)oc2=O)c(Cl)cc1Cl						inactive		29 µM (active)				inactive	inactive	inactive	inactive	inactive	inactive	inactive	inactive	
COC(=O)N(OC)c1ccccc1COc1ccn(-c2ccc(Cl)cc2)n1		15.8 µM (active)				inactive		6.45 µM (active)					inactive	inactive	inactive	inactive	inactive	inactive	inactive	
COc1nc(C)nc(NC(=O)NS(=O)(=O)c2ccccc2Cl)n1						inactive	0.507 µM (active)					inactive	inactive	inactive	inactive	inactive	inactive	inactive	inactive	inactive
COc1nc(NC(C)C)nc(NC(C)C)n1						inactive						inactive	inactive	inactive	inactive	inactive	inactive	inactive	inactive	inactive
CCCCOC(=O)c1ccccc1C(=O)OCCCC				0.767 µM (active)		inactive		34.9 µM (active)				inactive	inactive	inactive	inactive	inactive	inactive	inactive	inactive	inactive
C#CCOS(=O)OC1CCCCC1Oc1ccc(C(C)(C)C)cc1 (stereo not drawn)	13.2 µM (active)		9.71 µM (active)	27 µM (active)		inactive	29.8 µM (active)	16.5 µM (active)		5.32 µM (active)	20 µM (active)	inactive			inactive					
CC(C)(C)c1ccc(CSc2cnn(C(C)(C)C)c(=O)c2Cl)cc1					20 µM (active)			6.17 µM (active)				inactive	inactive	inactive	inactive	inactive	inactive	inactive	inactive	
COc1ccc(C(c2ccc(OC)cc2)C(Cl)(Cl)Cl)cc1						inactive		15.1 µM (active)			18.4 µM (active)	inactive	inactive	inactive	inactive	inactive	inactive	inactive		
CNC(=S)S						inactive						inactive	inactive	inactive	inactive	inactive	inactive	inactive	inactive	inactive
COC(=O)C=C(C)OP(=O)(OC)OC						inactive						inactive	inactive	inactive	inactive	inactive	inactive	inactive	inactive	inactive
C=CCC1=C(C)[C@@H](OC(=O)[C@@H]2[C@@H](C=C(C)C)C2(C)C)CC1=O					20 µM (active)							inactive	inactive	inactive	inactive	inactive	inactive	inactive	inactive	inactive
COc1nc(C)nc(NC(=O)NS(=O)(=O)c2ccccc2CCC(F)(F)F)n1						inactive						inactive	inactive	inactive	inactive	inactive	inactive	inactive	inactive	inactive
CN(C)C(=S)SSC(=S)N(C)C	12 µM (active)			12 µM (active)		inactive	20 µM (active)	12.6 µM (active)	14.6 µM (active)			inactive	inactive			inactive			inactive	
